Source: PubChem BioAssay
Cruzain Triton: cruzain (T. cruzi) inhibition with detergent; P25779; purified cruzain, Z-FR-AMC fluorescence, 0.01% Triton; Potency, µM, for the others: max response, negative = inhibition, most hits filed as inhibitors; 200,000 compounds, 0.43% hits; AID 1478;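 note: plate controls were neutral wells for no effect and buffer without enzyme for full effect; nearly all actives have a fitted effect of over 40% in size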
Target sequence (P25779 123-467 limits assumed): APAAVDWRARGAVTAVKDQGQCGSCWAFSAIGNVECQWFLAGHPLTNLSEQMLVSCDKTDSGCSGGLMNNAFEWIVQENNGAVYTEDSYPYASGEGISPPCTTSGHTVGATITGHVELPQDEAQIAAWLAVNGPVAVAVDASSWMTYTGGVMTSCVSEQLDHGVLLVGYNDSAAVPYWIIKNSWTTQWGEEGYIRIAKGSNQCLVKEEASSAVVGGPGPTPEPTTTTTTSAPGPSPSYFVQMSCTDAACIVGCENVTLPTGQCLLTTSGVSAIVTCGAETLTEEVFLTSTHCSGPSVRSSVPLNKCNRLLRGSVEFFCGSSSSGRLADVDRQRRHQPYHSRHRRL
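Detergent-containing arm of a paired screen for aggregation-based inhibition: 0.01% Triton X-100 present. Cruzain at 1.5 nM cleaved 2 uM Z-FR-AMC at pH 5.5 with 5 mM DTT; AMC fluorescence gain over 60 s measured activity.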
Cruzain inh noDet: inhibitors of Trypanosoma cruzi cruzain without detergent; P25779; purified cruzain, Z-FR-AMC fluorescence, no detergent; Potency, µM, for the others: max response, negative = inhibition, usual class: inhibitors; 200,000 compounds, 2.3% hits;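 note: plate controls were enzyme without inhibitor for no effect and buffer without enzyme for full effect; nearly all actives have a fitted effect of over 40% in size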
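Purified cruzain at 1.5 nM, pre-incubated 15 min with compound at room temperature in 100 mM sodium acetate pH 5.5, 5 mM DTT, 0.00005% Triton X-100. Reaction started with 2 uM Z-FR-AMC; AMC fluorescence increase over 60 s gives rate.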
* hit, by the source's call; ? = inconclusive. Only some compounds are listed: those with a hit (about 2.5% of all), similar ones and a draw of the others. Calls come from the whole dose curve; as a rule, active = well fitted curve in the direction sought with a large enough effect; inconclusive = small, poorly fitted or top-dose-only effect, or another doubt; inactive = no such curve, though single readings can be large; an effect the other way counts as inactive or inconclusive. Potency is the fitted concentration of half-maximal effect.

SMILES | Cruzain Triton | Cruzain inh noDet
CC1=C(C(=O)c2ccccc2)C(c2cn(-c3ccccc3)nc2-c2ccc(Cl)cc2)NC(=S)N1 (stereo unspecified) | 3% | 10µM*
COc1ccc(-c2cn(-c3ccc(C)cc3)c(S(=O)(=O)CC(=O)Nc3ccccc3)n2)cc1 | -14% | 20µM*
CSC[C@@H]1NC(=S)N(c2ccc(C)cc2)C1=O | -1% | 13µM*
Cc1oc(-c2ccc(Cl)cc2)nc1CN1CCCC(C(=O)NCCc2ccccc2)C1 (stereo unspecified) | -1% | 1%
COc1ccc(Cl)cc1NC(=O)Cn1c2ncccc2c(=O)n1-c1ccc(C)c(C)c1 | 1% | -4%
COc1ccc(C(=O)Nc2cccc(-c3cc4ccccc4oc3=O)c2)cc1[N+](=O)[O-] | -9% | 10µM*
COc1ccc(NC(=O)CC2C(=O)N(c3ccc(F)cc3)C(=O)N2Cc2ccco2)cc1 (stereo unspecified) | -3% | -6%
COc1ccc(-n2cccc2/C=C2/NC(=O)N(c3cccc(Cl)c3)C2=O)cc1 | -4% | 10µM*
CNc1c(NC(=O)c2cc(OC)cc(OC)c2)c(=O)oc2ccccc12 | -4% | -5%
Cc1ccccc1Nc1nc(=O)c2cc([N+](=O)[O-])ccc2s1 | -1% | -18%
COc1cc(OC)cc(-n2c(=O)c3ccccc3n(Cc3ccccc3C#N)c2=O)c1 | 7% | -9%
O=C(NCc1ccc(-c2nc3ccccc3s2)cc1)c1ccco1 | -3% | 25µM*
CNC(=O)c1cc2c(=O)n3cc(C)ccc3nc2n(C(C)C)c1=N | 28µM* | ?
COc1ccc2nc(-c3cccc(N)c3)[nH]c2c1 | -15% | -20%
O=C(Cc1ccccc1)Nc1cc(-c2nc3cc(Cl)ccc3o2)ccc1Cl | 0% | -4%
CCOC(=O)c1cc(-c2ccccc2)n(-c2cccc(C(=O)Nc3cccc(F)c3)c2)c1C | -1% | 10µM*
Cc1ccc2nc3c(cc(C(=O)NC4CCCC4)c(=N)n3C(C)C)c(=O)n2c1 | -14% | 17%
COc1ccc(/C=C/c2nnc(NC(=O)COc3cccc(C)c3)s2)cc1 | 2% | 13µM*
O=C(O)/C=C(/C(=O)O)[C@]12CCN3CC4=CCO[C@@H]5CC(=O)N[C@@H]1C5[C@H]4C[C@H]32 (stereo partly specified) | -5% | 7%
Cc1ccc(NC(=O)c2ccc(-c3ccccc3)s2)cc1 | -6% | 13µM*
CC1CCN(c2ccc(/C=C(\C#N)c3nn(-c4ccccc4)c(N)c3C#N)cc2[N+](=O)[O-])CC1 | -3% | -11%
C=CCn1c(=O)c2ccc(C(=O)NCc3ccccc3)cc2n(Cc2ccccc2Cl)c1=O | 2% | 25µM*
Nc1cccc(Cl)c1 | 0% | 5%
CCC(C)NC(=O)c1ccc2c(c1)N=C(C)c1cc(C)ccc1S2 (stereo unspecified) | 1% | 24%
O=C(Nc1ccccc1)c1cc2ccccc2o1 | -2% | -4%
SMILES | Cruzain Triton | Cruzain inh noDet
Cc1ccc(C)c(NC(=S)NC(NC(=O)N(C)C)C(Cl)(Cl)Cl)c1 (stereo unspecified) | 6% | -6%
COC(=O)c1ccccc1NC(=O)NCc1ccc2c(c1)OCO2 | 1% | -9%
Cc1ccc(-c2cc(-c3ccccc3)c3c(N)c(S(C)(=O)=O)sc3n2)cc1 | -8% | ?
Cc1ccc(CN(C(=O)COc2ccc(Br)cc2)c2ccccn2)o1 | -6% | -3%
COc1ccc(OC)c(NC(=O)c2c(NCc3cccs3)sc3c2CCCCC3)c1 | -10% | 1%
Cc1cc(-c2ccc(Cl)cc2)n2nc(N)nc2n1 | -10% | 12%
Cc1cccc2sc(N(Cc3cccnc3)C(=O)c3cccs3)nc12 | -5% | 7%
O=Cc1c(Sc2ccccc2)nc2ccccn2c1=O | -10% | 1%
O=C(Cc1cn2ccsc2n1)Nc1ccccn1 | -7% | -29%
CCOc1ccc2c(c1)-c1c(ssc1=S)C(C)(C)N2C(=O)CSC1=NCCS1 | -7% | 16µM*
Cc1cc(O)c(C(C[N+](=O)[O-])c2ccc(Cl)cc2)c(=O)o1 (stereo unspecified) | 0% | -15%
Cc1ccc(S(=O)(=O)Nc2cccc(-c3ccc(N4CCC(C)CC4)nn3)c2)s1 | -4% | -13%
Cc1cc(C)c(NC(=O)C(C)Sc2nc3ccc(N4C(=O)c5ccccc5C4=O)cc3s2)c(C)c1 (stereo unspecified) | 0% | 6.3µM*
COc1ccc(C(=O)c2c(N)c(-c3nc(-c4ccc5c(c4)OCO5)cs3)c3ccccn23)cc1 | -4% | ?
CCCCC[C@H](O)/C=C/[C@H]1OC(O)C[C@H](O)[C@@H]1C/C=C\CC(=O)O (stereo partly specified) | 1% | -16%
Cc1ccc(C(=O)c2c(N)c(-c3nc(-c4ccc5c(c4)OCO5)cs3)c3ccccn23)cc1C | -4% | 1.6µM*
COc1ccc(CCNC(=O)Cn2c(=O)n(-c3ccc(OC)c(OC)c3)c(=O)c3ccccc32)cc1OC | 0% | -7%
COc1cc(NC(=O)C2CCN(c3nc4ccccc4nc3C(F)(F)F)CC2)cc(OC)c1 | -5% | 0%
CCn1c(CNC(=O)c2ccc(OC)cc2)nnc1SCC(=O)Nc1ccc(F)cc1 | 0% | 2%
CC1CCN(c2cc(N3CCC(C)CC3)c([N+](=O)[O-])cc2/C=C(\C#N)c2nn(-c3ccccc3)c(N)c2C#N)CC1 | 0% | 2µM*
O=C(NCCC1=CCCCC1)c1ccc2c(c1)N(Cc1cccc(Cl)c1)C(=O)c1ccccc1S2(=O)=O | -1% | ?
Cc1sc(NC(=S)NC(=O)CCc2ccccc2)c(C(N)=O)c1C | 0% | 4µM*
O=[N+]([O-])c1ccc(N2N=C(c3ccco3)CC2c2ccccc2)cc1 (stereo unspecified) | -7% | 13µM*
COc1ccc(NC(=O)/C=C/c2cc(Br)ccc2OC)cc1 | -5% | -2%
COc1ccc(COc2cc(-c3cccc(OC)c3)nc3ccc(NC(=O)c4ccc(C)cc4)cc23)cc1 | 3% | 7.9µM*
SMILES | Cruzain Triton | Cruzain inh noDet
N=c1c(C(=O)NCC2CCCO2)cc2c(=O)n3ccccc3nc2n1Cc1cccnc1 (stereo unspecified) | 28µM* | ?
N#CS.N=C=S.N=C=S.[Cu].[NH2-].[NH2-].[NH2-].[NH2-].c1ccc2ncccc2c1 | -1% | 20%
O=C(Nc1ccccc1C(F)(F)F)c1noc2c1CCCCC2 | -5% | -7%
CC(C)CCNC(=O)CN1C(=O)CCn2nc(-c3cn(C)c4ccccc34)cc21 | -4% | ?
O=C(Nc1cccc(C(F)(F)F)c1)c1cc(S(=O)(=O)N2CCCCC2)ccc1N1CCOCC1 | -12% | ?
Cn1cccc1/C=C1\SC(=O)N(CC(=O)Nc2ccc(Cl)cc2)C1=O | -3% | ?
CN(C)S(=O)(=O)c1ccc(C(=O)Nc2cc(S(=O)(=O)Nc3ccccc3Cl)ccc2N2CCCCC2)cc1 | -5% | 25µM*
Cc1cc(C)n(C(C[N+](=O)[O-])c2ccc(Cl)cc2)n1 (stereo unspecified) | -5% | 20µM*
COc1ccccc1NS(=O)(=O)c1cccc(C(=O)N/N=C/c2cn(-c3ccccc3)nc2-c2ccccc2)c1 | -5% | 13µM*
CN1CCN(c2ccc(Cl)cc2NC(=O)c2ccc(S(=O)(=O)N(C)C)cc2)CC1 | 5% | -1%
COCCCn1c(=N)c(C(=O)NCC2CCCO2)cc2c(=O)n3ccccc3nc21 (stereo unspecified) | 28µM* | ?
CC(=O)Oc1ccc(/C=C/C(=O)CC2OC(Oc3cc(OC(C)=O)c4c(c3)O[C@@H](c3ccc(OC(C)=O)cc3)CC4=O)C(OC(C)=O)C(OC(C)=O)C2OC(C)=O)cc1 (stereo partly specified) | 0% | -3%
CN(C)CCNC(=O)c1cc2c(s1)-c1ccccc1OC2 | ? | 10µM*
OC[C@@H]1[C@@H](c2ccc(F)cc2)C(c2ccc(F)cc2)=NN1c1ccccc1 | -3% | 20µM*
CNC(=S)N/N=C/c1cc(C)n(-c2ccc(Cl)c(Cl)c2)c1C | -9% | 32µM*
Cc1ccc2nc(NC(=O)C3CCN(S(=O)(=O)c4cc([N+](=O)[O-])ccc4Cl)CC3)sc2c1 | -3% | 32µM*
